# This is one part of a sample in which the strongest signals are shown more often than they occur.
# B1: HML-Native (Hypnea musciformis), P84871 (protein)
# chain: QKFCTLDIAPVCCQIVIGGGMYTAGNACMCEGFVSGVGRCENPKECPCTREAQIPSCCSSRWGLVSVTGKCACDCLGGTVAFPEPCPSPY
# Columns and labels:
# Assay in all cases: glycan array binding signal (z-score within array); higher = stronger binding
# Details in all cases: glycan notation: IUPAC condensed, linker removed
# [1] = molecular target: Fuc(a1-2)Gal(b1-3)[Fuc(a1-4)]GlcNAc(b1-3)[Fuc(a1-3)[Gal(b1-4)]GlcNAc(b1-6)]Gal(b1-4)Glc
# Procedure, shortened: (§1)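 From the Consortium for Functional Glycomics database, 3228 arrays were curated, keeping only those whose protein sequence was available. Binding is given as a within-array Z-score averaged across arrays sharing a protein sequence and across linkers. Negative Z-scores can be read as non-binding.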
# [2] = molecular target: Fuc(a1-2)Gal(b1-4)[Fuc(a1-3)]GlcNAc(b1-2)[Fuc(a1-2)Gal(b1-4)[Fuc(a1-3)]GlcNAc(b1-4)]Man(a1-3)[Fuc(a1-2)Gal(b1-4)[Fuc(a1-3)]GlcNAc(b1-2)Man(a1-6)]Man(b1-4)GlcNAc(b1-4)GlcNAc
# Procedure, shortened: as §1
# [3] = molecular target: Fuc(a1-2)[Gal(a1-3)]Gal(b1-3)GlcNAc
# Procedure, shortened: as §1
# [4] = molecular target: Fuc(a1-2)[Gal(a1-3)]Gal(b1-4)[Fuc(a1-3)]Glc
# Procedure, shortened: as §1
# [5] = molecular target: Fuc(a1-2)[GalNAc(a1-3)]Gal(b1-3)GlcNAc(b1-2)Man(a1-3)[Fuc(a1-2)[GalNAc(a1-3)]Gal(b1-3)GlcNAc(b1-2)Man(a1-6)]Man(b1-4)GlcNAc(b1-4)GlcNAc
# Procedure, shortened: as §1
# [6] = molecular target: Fuc(a1-2)[GalNAc(a1-3)]Gal(b1-4)GlcNAc(b1-3)GalNAc
# Procedure, shortened: as §1
# [7] = molecular target: Fuc(a1-2)[GalNAc(a1-4)]Gal(b1-4)GlcNAc
# Procedure, shortened: as §1
# [8] = molecular target: Gal(b1-3)GalNAc(b1-4)[Neu5Ac(a2-3)]Gal(b1-4)Glc
# Procedure, shortened: as §1
# [9] = molecular target: Gal(b1-3)GlcNAc(b1-2)Man(a1-3)[Gal(b1-3)GlcNAc(b1-2)Man(a1-6)]Man(b1-4)GlcNAc(b1-4)[Fuc(a1-6)]GlcNAc
# Procedure, shortened: as §1
# [10] = molecular target: Gal(b1-3)GlcNAc(b1-2)Man(a1-3)[GlcNAc(b1-4)][Gal(b1-3)GlcNAc(b1-2)Man(a1-6)]Man(b1-4)GlcNAc(b1-4)GlcNAc
# Procedure, shortened: as §1
# [11] = molecular target: Gal(b1-4)Glc6S
# Procedure, shortened: as §1
# [12] = molecular target: Gal(b1-4)GlcNAc(b1-2)Man(a1-3)[Gal(b1-4)GlcNAc(b1-2)Man(a1-6)]Man(b1-4)GlcNAc(b1-4)[Fuc(a1-6)]GlcNAc
# Procedure, shortened: as §1
# [13] = molecular target: Gal(b1-4)GlcNAc(b1-2)Man(a1-3)[Gal(b1-4)GlcNAc(b1-2)Man(a1-6)][Gal(b1-4)GlcNAc(b1-4)]Man(b1-4)GlcNAc(b1-4)[Fuc(a1-6)]GlcNAc
# Procedure, shortened: as §1
# [14] = molecular target: Gal(b1-4)GlcNAc(b1-3)Gal(b1-3)GalNAc
# Procedure, shortened: as §1
# [15] = molecular target: Gal(b1-4)GlcNAc(b1-3)Gal(b1-4)GlcNAc(b1-2)Man(a1-3)[Gal(b1-4)GlcNAc(b1-3)Gal(b1-4)GlcNAc(b1-2)Man(a1-6)]Man(b1-4)GlcNAc(b1-4)[Fuc(a1-6)]GlcNAc
# Procedure, shortened: as §1
# [16] = molecular target: Gal(b1-4)GlcNAc(b1-3)Gal(b1-4)GlcNAc(b1-3)Gal(b1-4)GlcNAc(b1-2)Man(a1-3)[Gal(b1-4)GlcNAc(b1-3)Gal(b1-4)GlcNAc(b1-3)Gal(b1-4)GlcNAc(b1-2)Man(a1-6)]Man(b1-4)GlcNAc(b1-4)[Fuc(a1-6)]GlcNAc
# Procedure, shortened: as §1
# [17] = molecular target: Gal(b1-4)GlcNAc(b1-3)Gal(b1-4)GlcNAc(b1-3)Gal(b1-4)GlcNAc(b1-3)Gal(b1-4)GlcNAc(b1-2)Man(a1-3)[Gal(b1-4)GlcNAc(b1-3)Gal(b1-4)GlcNAc(b1-3)Gal(b1-4)GlcNAc(b1-3)Gal(b1-4)GlcNAc(b1-2)Man(a1-6)]Man(b1-4)GlcNAc(b1-4)[Fuc(a1-6)]GlcNAc
# Procedure, shortened: as §1
# [18] = molecular target: Gal(b1-4)GlcNAc(b1-3)Gal(b1-4)GlcNAc(b1-3)Gal(b1-4)GlcNAc(b1-3)Gal(b1-4)GlcNAc(b1-3)Gal(b1-4)GlcNAc(b1-2)Man(a1-3)[Gal(b1-4)GlcNAc(b1-3)Gal(b1-4)GlcNAc(b1-3)Gal(b1-4)GlcNAc(b1-3)Gal(b1-4)GlcNAc(b1-3)Gal(b1-4)GlcNAc(b1-2)Man(a1-6)]Man(b1-4)GlcNAc(b1-4)[Fuc(a1-6)]GlcNAc
# Procedure, shortened: as §1
# [19] = molecular target: Gal(b1-4)GlcNAc(b1-3)Gal(b1-4)GlcNAc(b1-6)[Gal(b1-3)]GalNAc
# Procedure, shortened: as §1
# [20] = molecular target: Gal3S(b1-4)GlcNAc
# Procedure, shortened: as §1
# [21] = molecular target: Gal6S(b1-3)GlcNAc6S
# Procedure, shortened: as §1
# [22] = molecular target: GalNAc(b1-3)Gal(a1-6)Gal(b1-4)Glc
# Procedure, shortened: as §1
# [23] = molecular target: GalNAc(b1-4)Gal(b1-4)Glc
# Procedure, shortened: as §1
# [24] = molecular target: GalNAc(b1-6)GalNAc
# Procedure, shortened: as §1
# [25] = molecular target: GlcA(b1-6)Gal
# Procedure, shortened: as §1
# [26] = molecular target: GlcNAc(a1-4)Gal(b1-4)GlcNAc(b1-3)Gal(b1-4)[Fuc(a1-3)]GlcNAc(b1-3)Gal(b1-4)[Fuc(a1-3)]GlcNAc
# Procedure, shortened: as §1
# [27] = molecular target: GlcNAc(b1-2)[GlcNAc(b1-4)]Man(a1-3)[GlcNAc(b1-2)Man(a1-6)]Man(b1-4)GlcNAc(b1-4)GlcNAc
# Procedure, shortened: as §1
# [28] = molecular target: GlcNAc(b1-2)[GlcNAc(b1-6)]Man(a1-6)[GlcNAc(b1-2)Man(a1-3)]Man(b1-4)GlcNAc(b1-4)[Fuc(a1-6)]GlcNAc
# Procedure, shortened: as §1
# [29] = molecular target: GlcNAc(b1-3)Fuc
# Procedure, shortened: as §1
# [30] = molecular target: GlcNAc(b1-3)Gal(b1-4)Glc
# Procedure, shortened: as §1
# [31] = molecular target: GlcNAc(b1-3)Gal(b1-4)GlcNAc(b1-2)Man(a1-3)[GlcNAc(b1-3)Gal(b1-4)GlcNAc(b1-2)Man(a1-6)]Man(b1-4)GlcNAc(b1-4)[Fuc(a1-6)]GlcNAc
# Procedure, shortened: as §1
# [32] = molecular target: GlcNAc(b1-3)Gal(b1-4)GlcNAc(b1-3)Gal(b1-4)GlcNAc(b1-2)Man(a1-3)[GlcNAc(b1-3)Gal(b1-4)GlcNAc(b1-3)Gal(b1-4)GlcNAc(b1-2)Man(a1-6)]Man(b1-4)GlcNAc(b1-4)[Fuc(a1-6)]GlcNAc
# Procedure, shortened: as §1
# [33] = molecular target: GlcNAc(b1-3)Gal(b1-4)GlcNAc(b1-3)Gal(b1-4)GlcNAc(b1-3)Gal(b1-4)GlcNAc(b1-2)Man(a1-3)[GlcNAc(b1-3)Gal(b1-4)GlcNAc(b1-3)Gal(b1-4)GlcNAc(b1-3)Gal(b1-4)GlcNAc(b1-2)Man(a1-6)]Man(b1-4)GlcNAc(b1-4)[Fuc(a1-6)]GlcNAc
# Procedure, shortened: as §1
# [34] = molecular target: GlcNAc(b1-3)Gal(b1-4)GlcNAc(b1-3)Gal(b1-4)GlcNAc(b1-3)Gal(b1-4)GlcNAc(b1-2)[GlcNAc(b1-3)Gal(b1-4)GlcNAc(b1-3)Gal(b1-4)GlcNAc(b1-3)Gal(b1-4)GlcNAc(b1-6)]Man(a1-6)[GlcNAc(b1-3)Gal(b1-4)GlcNAc(b1-3)Gal(b1-4)GlcNAc(b1-3)Gal(b1-4)GlcNAc(b1-2)Man(a1-3)]Man(b1-4)GlcNAc(b1-4)[Fuc(a1-6)]GlcNAc
# Procedure, shortened: as §1
# [35] = molecular target: GlcNAc(b1-3)Gal(b1-4)GlcNAc(b1-6)[Gal(b1-3)]GalNAc
# Procedure, shortened: as §1
# [36] = molecular target: GlcNAc(b1-4)GlcNAc(b1-4)GlcNAc(b1-4)GlcNAc(b1-4)GlcNAc(b1-4)GlcNAc
# Procedure, shortened: as §1
# [37] = molecular target: GlcNAc(b1-4)[GlcNAc(b1-6)]GalNAc
# Procedure, shortened: as §1
# [38] = molecular target: Man(a1-2)Man(a1-2)Man(a1-6)[Man(a1-3)]Man
# Procedure, shortened: as §1
# [39] = molecular target: Man(a1-3)[Man(a1-6)]Man(b1-4)GlcNAc(b1-4)[Fuc(a1-6)]GlcNAc
# Procedure, shortened: as §1
# [40] = molecular target: Man(a1-6)Man
# Procedure, shortened: as §1
# [41] = molecular target: Neu5Ac(a2-3)Gal(b1-3)GlcNAc(b1-3)Gal(b1-3)GlcNAc
# Procedure, shortened: as §1
# [42] = molecular target: Neu5Ac(a2-3)GalNAc
# Procedure, shortened: as §1
# [43] = molecular target: Neu5Ac(a2-6)Gal(b1-4)GlcNAc(b1-2)Man(a1-3)Man(b1-4)GlcNAc(b1-4)GlcNAc
# Procedure, shortened: as §1
# [44] = molecular target: Neu5Ac(a2-6)Gal(b1-4)GlcNAc(b1-2)Man(a1-3)[Man(a1-6)]Man(b1-4)GlcNAc(b1-4)GlcNAc
# Procedure, shortened: as §1
# [45] = molecular target: Neu5Ac(a2-6)Gal(b1-4)GlcNAc(b1-2)Man(a1-3)[Neu5Ac(a2-6)Gal(b1-4)GlcNAc(b1-2)Man(a1-6)]Man(b1-4)GlcNAc(b1-4)[Fuc(a1-6)]GlcNAc
# Procedure, shortened: as §1
# [46] = molecular target: Neu5Ac(a2-6)Gal(b1-4)GlcNAc(b1-3)Gal(b1-4)GlcNAc(b1-6)[Gal(b1-3)]GalNAc
# Procedure, shortened: as §1
binder,measurement,setting,value
B1,glycan array binding signal (z-score),[1],-0.188
same,glycan array binding signal (z-score),[2],-0.059
same,glycan array binding signal (z-score),[3],-0.211
same,glycan array binding signal (z-score),[4],-0.283
same,glycan array binding signal (z-score),[5],-0.093
same,glycan array binding signal (z-score),[6],-0.302
same,glycan array binding signal (z-score),[7],-0.162
same,glycan array binding signal (z-score),[8],-0.318
same,glycan array binding signal (z-score),[9],5.16
same,glycan array binding signal (z-score),[10],-0.276
same,glycan array binding signal (z-score),[11],-0.313
same,glycan array binding signal (z-score),[12],5.65
same,glycan array binding signal (z-score),[13],1.48
same,glycan array binding signal (z-score),[14],-0.238
same,glycan array binding signal (z-score),[15],5.52
same,glycan array binding signal (z-score),[16],4.93
same,glycan array binding signal (z-score),[17],4.9
same,glycan array binding signal (z-score),[18],4.8
same,glycan array binding signal (z-score),[19],-0.192
same,glycan array binding signal (z-score),[20],-0.233
same,glycan array binding signal (z-score),[21],-0.323
same,glycan array binding signal (z-score),[22],-0.345
same,glycan array binding signal (z-score),[23],-0.252
same,glycan array binding signal (z-score),[24],-0.284
same,glycan array binding signal (z-score),[25],-0.241
same,glycan array binding signal (z-score),[26],0.641
same,glycan array binding signal (z-score),[27],-0.307
same,glycan array binding signal (z-score),[28],4.99
same,glycan array binding signal (z-score),[29],-0.11
same,glycan array binding signal (z-score),[30],-0.205
same,glycan array binding signal (z-score),[31],5.62
same,glycan array binding signal (z-score),[32],5.5
same,glycan array binding signal (z-score),[33],5.16
same,glycan array binding signal (z-score),[34],1.38
same,glycan array binding signal (z-score),[35],-0.272
same,glycan array binding signal (z-score),[36],-0.197
same,glycan array binding signal (z-score),[37],-0.239
same,glycan array binding signal (z-score),[38],-0.005
same,glycan array binding signal (z-score),[39],5.72
same,glycan array binding signal (z-score),[40],-0.3
same,glycan array binding signal (z-score),[41],-0.295
same,glycan array binding signal (z-score),[42],-0.258
same,glycan array binding signal (z-score),[43],-0.157
same,glycan array binding signal (z-score),[44],-0.166
same,glycan array binding signal (z-score),[45],5.65
same,glycan array binding signal (z-score),[46],-0.205
